# Measured values published in PubChem BioAssay (NCI).
# Compounds without any hit were thinned out: in the full panel of roughly 79,000, 15% have a hit. Unmarked numbers belong to inactive results. Calls of active or inactive are those of the source. Cut-off read from the data, not from the text of the source: active = growth inhibition above about 70%; inactive = the rest.
# Legend:
# [1] = NCI Yeast Anticancer Drug Screen. Data for the rad50 strain (AID 155);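 note: 0% = growth of vehicle-only cultures of the same strain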; conditions: S. cerevisiae rad50 strain growth inhibition, active compounds read high
# Summary of the method: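 Readout: growth inhibition relative to vehicle-treated cultures. Compound exposure was carried out in a genetically defined yeast strain deficient in DNA damage repair.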
# [2] = NCI Yeast Anticancer Drug Screen. Data for the mec2-1 strain (AID 157); conditions: S. cerevisiae mec2-1 strain, active compounds read high
# Summary of the method: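 Compounds were applied to mec2-1 yeast cells. Their growth was then compared with that of vehicle-treated cultures to give growth inhibition.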
# [3] = NCI Yeast Anticancer Drug Screen. Data for the sgs1 mgt1 strain (AID 161);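 note: 0% = growth of cultures given vehicle only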; conditions: S. cerevisiae sgs1 mgt1 strain, active compounds read high
# Summary of the method: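 Yeast cells carrying a defined DNA-repair defect were exposed to test compounds. Growth inhibition was measured relative to vehicle-treated controls.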
# [4] = NCI Yeast Anticancer Drug Screen. Data for the cln2 rad14 strain (AID 165);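 note: 0% = growth equal to vehicle treated cultures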; conditions: S. cerevisiae cln2 rad14 strain, active compounds read high
# Summary of the method: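 Strain: cln2 rad14 yeast, altered in cell cycle control and DNA damage repair. Read-out: growth inhibition vs vehicle.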
# [5] = NCI Yeast Anticancer Drug Screen. Data for the bub3 strain (AID 167); conditions: S. cerevisiae bub3 mutant strain, active compounds read high
# Summary of the method: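 Readout: yeast growth inhibition, expressed relative to vehicle-only wells. The test organism is a mutant strain from a panel with lesions in DNA repair or checkpoint genes.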
# [6] = NCI Yeast Anticancer Drug Screen. Data for the mlh1 rad18 strain (AID 175); conditions: S. cerevisiae mlh1 rad18 strain growth inhibition, active compounds read high
# Summary of the method: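 A repair-deficient yeast strain is exposed to test compound, and growth is scored relative to vehicle-treated controls.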
# [7] = at 5.0 µM (retest, dose inferred, filed as 0.5)
# [8] = at 50.0 µM (retest, dose inferred, filed as 5.0)
SMILES,"growth inhibition [1, 7]","growth inhibition [1, 8]",growth inhibition ([1]; at 50.0 µM),"growth inhibition [2, 7]","growth inhibition [2, 8]",growth inhibition ([2]; at 50.0 µM),"growth inhibition [3, 7]","growth inhibition [3, 8]",growth inhibition ([3]; at 50.0 µM),"growth inhibition [4, 7]","growth inhibition [4, 8]",growth inhibition ([4]; at 50.0 µM),"growth inhibition [5, 7]","growth inhibition [5, 8]",growth inhibition ([5]; at 50.0 µM),"growth inhibition [6, 7]","growth inhibition [6, 8]",growth inhibition ([6]; at 50.0 µM)
CC(C)(C)c1ccc(CN2CCN(C(c3ccccc3)c3ccc(Cl)cc3)CC2)cc1 (stereo not given),20%,52%,15.7%,5%,17%,1.45%,27%,81% (active),-10.8%,-4%,21%,-8%,42%,73% (active),-4.4%,35%,61%,52.5%
Cc1cc([N+](=O)[O-])cc(Cl)c1O,-21%,51%,79.1% (active),-6%,79% (active),88.3% (active),-4%,87% (active),88% (active),7%,69%,85.2% (active),-21%,66%,82.3% (active),-58%,64%,80% (active)
C/C=C1\SC(=S)NC1=O,25%,99% (active),98.8% (active),11%,99% (active),98.8% (active),22%,98% (active),99.2% (active),6%,98% (active),95.9% (active),9%,98% (active),98% (active),36%,99% (active),99.3% (active)
CCCCCCCCC(C)c1ccccc1O (stereo not given),-150%,96% (active),99.7% (active),-53%,98% (active),99.7% (active),-68%,96% (active),99.4% (active),-62%,97% (active),99.4% (active),-56%,96% (active),99.5% (active),-151%,97% (active),99.4% (active)
CCOC(=O)c1cnc(SCc2ccc(Cl)cc2Cl)nc1Cl,1%,47%,38.4%,0%,73% (active),54.6%,16%,66%,58.5%,-3%,59%,71.8% (active),0%,54%,25.7%,0%,62%,65%
O=c1cc(CI)oc2ccccc12,34%,99% (active),99.4% (active),57%,99% (active),99.5% (active),46%,99% (active),99.6% (active),20%,100% (active),85.7% (active),45%,99% (active),94% (active),36%,99% (active),99.5% (active)
CN(C)COC(=S)SCN(C)C,98% (active),98% (active),51.4%,96% (active),99% (active),54.1%,99% (active),99% (active),60.2%,93% (active),99% (active),52.9%,96% (active),99% (active),98.3% (active),96% (active),99% (active),98.2% (active)
NC(=Nc1cc2ccccc2c2ccccc12)/N=C(/N)Nc1cc2ccccc2c2ccccc12,99% (active),97% (active),60.6%,100% (active),99% (active),56.2%,99% (active),98% (active),51.1%,99% (active),98% (active),50.8%,99% (active),98% (active),60%,99% (active),98% (active),51.7%
CC(C)(c1ccccc1)c1ccc2[nH]c(C(C)(C)c3ccccc3)c(CC(=O)O)c2c1,2%,93% (active),93.7% (active),10%,80% (active),69.5%,10%,96% (active),85.7% (active),0%,95% (active),96% (active),-3%,96% (active),94.8% (active),17%,96% (active),96% (active)
CCOC(=O)C(C(=O)OCC)C(=O)c1ccccc1C(=O)c1ccccc1,-12%,44%,60.8%,-17%,23%,34%,-9%,55%,56.9%,-2%,2%,14.8%,-3%,32%,51.5%,1%,59%,80.6% (active)
